Screening data: PubChem BioAssay, National Center for Advancing Translational Sciences (NCATS)
Pin1 inhibitor = inhibitors of human Pin1; 390,000 compounds, 0.009% hits; Potency, µM (doses to about 115 µM), for inactives: at the top dose activity, negative = inhibition, actives largely listed as inhibitors; Pin1 FP peptide displacement, HiFluor488, 10 min; Q13526; AID 504891; active means well fitted inhibition curve with a large enough effect in the polarisation, with a control signal flat, not every such curve was filed as active; inconclusive means small, poorly fitted or top-dose-only effect, or effect the other way, or a change in a side signal; inactive means no such curve, though single readings can be large or run the other way; the % refers to the polarisation; further: potency means the concentration at half of the fitted maximal effect; on the % scale 0 is the no-effect control and ±100 the full control effect
Target sequence (Q13526 whole entry, looked up): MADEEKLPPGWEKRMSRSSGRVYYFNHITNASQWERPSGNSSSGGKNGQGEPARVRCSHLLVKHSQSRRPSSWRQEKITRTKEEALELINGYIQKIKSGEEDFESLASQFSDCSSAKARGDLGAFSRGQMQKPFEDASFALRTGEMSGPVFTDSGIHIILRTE
FEN1 inh = human FEN1 inhibition; Potency, µM (doses to about 114 µM), for the others: top-dose activity change, negative = inhibition, hits mostly inhibitors; P39748; 390,000 compounds, 0.35% hits; Recombinant FEN1 flap cleavage, fluorescence, 15 min; further: potency means the concentration at half of the fitted maximal effect; on the % scale 0 is the no-effect control and ±100 the full control effect; nearly all actives have a fitted effect of over 65% in size
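Nuclease activity of 10 nM FEN1 was measured after 15 min of room-temperature exposure to titrated compounds, by adding 50 nM flap substrate and reading plates at 0 and 15 min.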
WRN helicase inh = blocks human WRN helicase | 360,000 compounds, 0.46% hits | WRN helicase unwinding, fluorescent forked duplex, kinetic | Potency, µM (titrated, usually from 114 µM), inactives show at the highest dose activity change, negative = inhibition, most hits filed as inhibitors; further: potency means the concentration at half of the fitted maximal effect; on the % scale 0 is the no-effect control and ±100 the full control effect; nearly all actives have a fitted effect of over 55% in size
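WRN at 20 nM final was preincubated with compound for 15 min at room temperature; reaction started with 100 nM forked duplex oligonucleotide carrying fluorophore and quencher plus 2 mM ATP (final). Unwinding followed kinetically by red fluorescence (ex 525/em 598 nm).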
PI5P4K alpha inh = inhibitors of human PI5P4K alpha. P48426. 330,000 compounds, 1.2% hits. max response, %. PI5P4Kalpha enzyme, ADP-Glo luminescence, 60 min; stronger effect = lower value; active means max response of -50% or lower; inconclusive means between -30% and -50%; inactive means -30% or higher; further: value at the top dose of about 77 µM; on the % scale 0 is the no-effect control and ±100 the full control effect
Target sequence (P48426 whole entry, looked up): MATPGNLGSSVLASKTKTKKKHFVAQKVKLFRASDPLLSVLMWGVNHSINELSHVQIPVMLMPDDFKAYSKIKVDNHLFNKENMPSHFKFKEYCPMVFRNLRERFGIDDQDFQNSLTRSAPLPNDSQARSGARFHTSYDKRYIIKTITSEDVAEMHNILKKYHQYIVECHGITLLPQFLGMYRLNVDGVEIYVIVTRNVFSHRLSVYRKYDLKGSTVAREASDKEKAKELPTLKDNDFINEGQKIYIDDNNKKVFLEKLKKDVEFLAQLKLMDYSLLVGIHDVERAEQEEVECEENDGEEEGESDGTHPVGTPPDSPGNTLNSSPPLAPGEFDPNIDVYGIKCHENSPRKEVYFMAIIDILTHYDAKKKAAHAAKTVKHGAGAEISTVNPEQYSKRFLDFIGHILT
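PI5P4Kalpha ADP-Glo assay; 5 microM ATP final; 60 min RT reaction; HEPES pH 7.4/EGTA/CHAPS, 5% DMSO; controls lacking substrate or enzyme; luminescent end-point.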
Tb PGK inh = T. brucei PGK inhibition; Potency, µM (titrated, usually from 57.5 µM), without a hit: top-dose activity change, negative = inhibition, usual class: inhibitors; 380,000 compounds, 0.043% hits; PGK/GAPDH coupled, Kinase-Glo luminescence, 60 min; AID 602233; P07378; further: potency means the concentration at half of the fitted maximal effect; on the % scale 0 is the no-effect control and ±100 the full control effect; nearly all actives have a fitted effect of over 60% in size
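Recombinant glycosomal PGK reaction used 1,3-bisphosphoglycerate generated in-well by GAPDH (100nM final) in 100mM TEA pH 7.6, 5mM MgCl2, 0.01% Tween-20. After 60 minutes at room temperature, ATP was read by Kinase-Glo Plus luminescence end-point.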
GRP78 ERSR act = inducers of ER stress response in human glioma cells; U87-MG GRP78 promoter luciferase reporter, 16 h; Potency, µM, for the others: top-dose activation, actives largely listed as activators; 420,000 compounds, 0.02% hits; further: potency means the concentration at half of the fitted maximal effect; series mostly up to about 76 µM; % of control where 0% means no effect; nearly all actives have a fitted effect of over 35% in size
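Stably transfected U87-MG human glioma cells carrying a GRP78-based luminescent sensor were seeded at 1000 cells/well, pin-dosed with compounds and incubated 16 h. Luciferase reagent was then added, and end-point luminescence was read after 10 min at room temperature.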
Starred values were filed as active, the others as inactive; i = inactive; ? = inconclusive; · = no result shown; ! = not active in a repeat; [ ] = another dose, or the depositor's remark. Sampled rows, rich in hits. Any-hit rate of the full collection: about 1.3%. Unless noted, the call rests on the fitted dose curve; in most records, active means well fitted curve in the direction sought with a large enough effect; inconclusive means small, poorly fitted or top-dose-only effect, or another doubt; inactive means no such curve, though single readings can be large; an effect the other way counts as inactive or inconclusive.

SMILES | Pin1 inhibitor | FEN1 inh | WRN helicase inh | PI5P4K alpha inh | Tb PGK inh | GRP78 ERSR act
CC1(C)CC(=O)C2=C(C1)c1c(ccc3ccccc13)NC2c1ccc(C(=O)O)cc1 (stereo not given) | -20.5% | -14.3% | -4.9% | -4.6 | -3.9% | 1.2%
COc1cc(Cn2ncc3c4sc(C)cc4n(C)c3c2=O)cc(OC)c1 | 1.1% | · | · | · | · | ·
C=CCn1c(SCc2nc3sc(C(=O)O)c(C)c3c(=O)[nH]2)nnc1-c1ccc(C(C)(C)C)cc1 | -13.6% | 44.7µM* | ? | -50.9* | -16.6% | -0.8%
O=C(c1n[nH]c2c1CCCC2)N1CCOc2ccc(C(O)C(c3ccccc3)c3ccccc3)cc2C1 (stereo not given) | · | · | · | · | · | -1.6%
CC(C)c1c(C(=O)NCc2cccnc2)cnn1-c1nccc(-c2cccs2)n1 | · | · | · | · | · | -0.9%
COc1cccc(-c2nc3cc4c(cc3cc2CN(C(=O)c2cc(C)nn2C)C2CC2)CCC4)c1OC | · | · | · | · | · | -3.6%
COCC1CCCN(Cc2ccc3c(c2)CN(C(=O)c2cnn(C(C)C)c2)CCO3)C1 (stereo not given) | · | · | · | · | · | -2.2%
CCCCCCCCCCCC[n+]1ccc(C)c2ccccc21 | · | 35.5µM* | · | · | · | -3.9%
O=S(=O)(Nc1cc(Sc2cccc3cccnc23)c(O)c2ccccc12)c1ccc(F)cc1 | ? | ? | 22.4µM* | -18.8 | -8.4% | -11.2%
CCCCCCCCCCCCCCCC[n+]1cccc2ccccc21 | ? | 79.4µM* | ? | -59.1* | -3.8% | -15.4%
O=C(O)/C=C/C(=O)Nc1ccc2c(c1)C(=O)c1ccccc1C2=O | ? | ? | -16.2%[11.6 µM] | -64.8* | -5.7% | 2.7%
O=c1[nH]c(/C=C/c2ccc([N+](=O)[O-])cc2)c([N+](=O)[O-])c(=O)[nH]1 | -0.6% | -17.6% | -24.5% | -66.5* | -8.5% | -4.1%
O=C(Nc1ccc(Cl)cc1)Nc1nnc(-c2ccncc2)s1 | 8.6% | -0.8% | -3.4% | -10.1 | 6.6% | -3.2%
CN(C)c1ccc(N=Nc2ccc(/C=C/c3ccnc4ccccc34)cc2)cc1 | · | 25.1µM* | · | · | · | -2.9%
Oc1ccc(N=Cc2ccc(O)c(O)c2)cc1 | ? | ? | 31.6µM* | -79.4* | -5.8% | 10.4%
O=c1oc2c(-c3ccc([N+](=O)[O-])cc3)cc(O)cc2s1 | ? | -0.7% | 56.2µM* | -58.7* | 4.6% | -6.0%
Cc1ccc(S(=O)(=O)/N=C2/C=C(C3C(=O)CC(C)(C)CC3=O)C(=O)c3ccccc32)cc1 | ? | -16.3% | 16.8µM* | 6.4 | -4.1% | 0.0%
C#CCOCCOCCOCCNc1nc(N2CCN(C(=O)CCCCCCCCCCNC(=O)[C@H](CCCCN)n3cc(C[C@@H](C)CC)nn3)CC2)nc(N2CCN(C(=O)CCCCCCCCCCNC(=O)[C@H](CCCN=C(N)N)n3cc(C[C@@H](C)CC)nn3)CC2)n1 | ? | 25.1µM* | 31.6µM* | -89.9* | -4.8% | -11.9%
Cc1ccc2nc(N3C(=O)C(O)=C(C(=O)c4cc5ccccc5o4)C3c3cccs3)sc2c1 (stereo not given) | 1.1% | -13.4% | ? | -27.5 | i | 1.8%
O=C1CCc2cc(S(=O)(=O)Nc3cc(F)cc(Cl)c3)c(F)cc2N1 | -0.4% | · | · | · | · | ·
O=S(c1ccccc1O)S(=O)c1ccccc1O (stereo not given) | ? | ? | 14.1µM* | -82.8* | -11.6% | -3.3%
O=[N+]([O-])c1ccc(/C=N/NC(=S)Nc2ccccc2)o1 | 4.3% | -12.1% | -34.5% | -60.1* | -2.2% | -3.3%
CC(/C=N/n1c(-c2cccnc2)n[nH]c1=S)=C\c1ccco1 | 1.4% | -5.2% | ? | ? | 1.9% | -3.5%
O=C1C(Cl)=C(NS(=O)(=O)c2ccc([N+](=O)[O-])cc2)C(=O)c2ccccc21 | -12.8% | -10.8% | 79.4µM* | 101.9 | -12.7% | -3.7%
COc1cc(/C=C2\Oc3cc(O)ccc3C2=O)ccc1O | ? | ? | ? | -60.6* | -5.4% | 0.9%
SMILES | Pin1 inhibitor | FEN1 inh | WRN helicase inh | PI5P4K alpha inh | Tb PGK inh | GRP78 ERSR act
Cc1cccc(CNC(=O)c2cnn(-c3nccc(-c4ccccc4C(F)(F)F)n3)c2C)n1 | · | · | · | · | · | -4.4%
Cc1c(C#N)c(O)[nH]c(=O)c1N=Nc1ccc(S(N)(=O)=O)cc1 | 48.6% | -26.2% | ? | -76.3* | -11.6% | -0.9%
CCOC(=O)C1C(c2ccc3c(c2)OCO3)NC(=O)NC1(O)C(F)(F)F (stereo not given) | -1.8% | -3.6% | -6.5% | -53.0* | i | -5.2%
O=C(O)C(C(=O)/C=C/c1ccco1)=C1SCCS1 | ? | -34.6% | ? | -62.3* | -24.1% | 4.6%
N#Cc1c(SCC(=O)Nc2ccccc2C(F)(F)F)sc2c(O)cc(=O)[nH]c12 | -7.2% | -20.3% | -2.7%[11.6 µM] | ? | 0.4% | -2.4%
O=C1C2=C(NC(=S)NC2c2ccc(Cl)cc2)NC(c2ccc(Cl)cc2)N1c1ccc(Cl)cc1 (stereo not given) | 10.4% | -20.3% | -9.5% | -52.0* | 2.7% | -15.6%
COc1cc2c(cc1OC)CN(C(=O)[C@@H]1C[C@H](NCc3cn(C)c4ccccc34)CN1C1Cc3ccccc3C1)CC2 | · | · | · | · | · | -3.2%
CC(C)c1ccc(OCC(=O)Nc2cccc(C(=O)Nc3ccccc3C(=O)O)c2)cc1 | · | 2.9% | -21.0% | ? | -1.4% | 1.7%
COc1ccccc1-c1nnc2n1N=C(c1ccc(O)c(O)c1)CS2 | ? | -6.3% | 22.4µM* | ? | -18.8% | -4.8%
CC(=O)O[C@H]1C[C@@H]2CC[C@@H]3[C@H](CC[C@]4(C)[C@H](OC(C)=O)[C@@H](N5CC[N+](C)(C)CC5)C[C@@H]34)[C@@]2(C)C[C@@H]1N1CC[N+](C)(C)CC1 | · | · | · | · | · | -3.8%
CCCCCCCCN1C(=O)[C@H](CC(=O)NCc2ccc(C)o2)C[C@@]2(C(=O)OC)CCCCC=C12 | · | · | -14.7% | -65.3* | · | ·
Oc1ccc(NCc2ccc(OCc3ccccc3)cc2)cc1 | ? | ? | -4.9%[11.6 µM] | -21.4 | -2.5% | ?
